# Most compounds without a hit are left out; they make up all but 17% or so of the library.
# HepG2 tox: counter-screen for TGF-b inhibitors: cytotoxicity in HepG2 cells; HepG2 CAGA-GFP viability, ATP luminescence, 18 h; Potency, µM (titrated, usually from 46.1 µM), for the others: top-dose activity change, negative = cytotoxicity, most hits filed as cytotoxic; 0.76% of 410,000 active
#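 HepG2 CAGA-GFP cells (1000/well, DMEM with 1% FBS) received compound, then TGF-beta at 500 pg/mL final, and were incubated 18 hours at 37 degrees C. Viability was read by CellTiter-Glo luminescence. Media-only wells were set as complete cell-killing and DMSO as no toxicity.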
# TGFb inhibitor: blocks TGF-b signaling; HepG2 CAGA-GFP TGF-b/SMAD3 reporter, GFP fluorescence, 18 h; TGF-beta stimulated, 500 pg/mL final; Potency, µM (highest dose often 46.1 µM), for the others: at the top dose activity, negative = inhibition, actives largely listed as inhibitors; 1.2% of 410,000 active; AID 588855; also: % is scaled to controls: 0 for no effect and ±100 for the full control effect; nearly all actives have a fitted effect of over 65% in size
#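 HEPG2 CAGA-GFP reporter cells (1000/well, DMEM with 1% FBS) received compounds, then recombinant TGF-beta at 500 pg/mL final for 18 hours at 37 degrees C. Per-cell GFP summed per well was normalised to unstimulated and stimulated DMSO controls before curve fitting.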
# ATXN2 expr inh: ATXN2 expression inhibition | HEK-293 ATXN2-luciferase reporter, luminescence, 24 h | 0.72% of 360,000 active | Potency, µM (doses to about 57 µM), for the others: at the highest dose activity change, negative = inhibition, most hits filed as inhibitors; also: % is scaled to controls: 0 for no effect and ±100 for the full control effect; nearly all actives have a fitted effect of over 55% in size
#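 ATXN2-luciferase reporter cells (luciferase flanked by upstream and downstream ATXN2 gene portions) were treated 24 h at 37 °C with compounds at up to 57 uM. SteadyGlo luminescence gave expression; GF-AFC fluorescence gave viability.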
# TDP1 cell CPT: DT40-hTDP1 cell growth loss with CPT | chicken DT40 Tdp1-/-;hTDP1 cells + 20 nM CPT, ATP luminescence, 48 h | Potency, µM (highest dose often 46.2 µM), for the others: at the highest dose activity change, negative = growth inhibition, most hits filed as inhibitors | 12% of 420,000 active | AID 686979; also: % is scaled to controls: 0 for no effect and ±100 for the full control effect; nearly all actives have a fitted effect of over 55% in size
#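 Chicken DT40 Tdp1-/- cells complemented with human TDP1, 400 cells/well, exposed to compounds plus 20 nM camptothecin for at least 48 h at 37 C; viability read as ATP content by CellTiter-Glo luminescence.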
# S2 tox: viability counter-screen for ATXN expression inhibitors; S2 cells (HEK-293 line with an ATXN2-luciferase reporter) viability, CellTiter-Fluor protease fluorescence, 24 h; 0.49% of 400,000 active; Potency, µM (highest dose often 56.7 µM), most hits filed as cytotoxic; also: nearly all actives have a fitted effect of over 40% in size
# TDP1 cell noCPT: qHTS for Inhibitors of human tyrosyl-DNA phosphodiesterase 1 (TDP1): qHTS in cells in absence of CPT | DT40 Tdp1-/- hTDP1 cells, no CPT, ATP luminescence, 48 h | Potency, µM (top dose mostly 46.2 µM), for the others: at the highest dose activity change, negative = growth inhibition, most hits filed as inhibitors | 15% of 420,000 active | AID 686978, 2013; also: % is scaled to controls: 0 for no effect and ±100 for the full control effect; nearly all actives have a fitted effect of over 55% in size
#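 DT40 Tdp1-/-;hTDP1 cells, no CPT (DMSO vehicle only), 400 cells/well; compounds pin-transferred; ≥48 hr, 37 °C; CellTiter-Glo 30 min RT dark, luminescence read.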
# The depositor's hits bear a star; i = inactive; ? = inconclusive; · = no result given; ! = not active in a repeat. Calls follow the shape of the dose curve; as a rule, active = well fitted curve in the direction sought with a large enough effect; inconclusive = small, poorly fitted or top-dose-only effect, or another doubt; inactive = no such curve, though single readings can be large; an effect the other way counts as inactive or inconclusive. Potency is read from the fitted curve at half-maximal effect.
SMILES,HepG2 tox,TGFb inhibitor,ATXN2 expr inh,TDP1 cell CPT,S2 tox,TDP1 cell noCPT
O=C1CSC(c2ccc(F)c(F)c2)N1c1ccccc1F (configuration not stated),1.1%,-3.0%,-8.2%,-3.8%,i,8.7%
Cc1ccc(S(=O)(=O)N(C)C)cc1NC(=O)c1cc(=O)c2ccccc2o1,-23.6%,-27.7%,-17.4%,-3.9%,i,?
CC(C)[C@H](NC(=O)c1c(F)cccc1F)C(=O)OCC(=O)NNC(=O)c1ccccc1,-0.7%,-5.7%,·,-22.4%,i,-20.4%
O=C(NCc1nc2ccccc2[nH]1)c1ccc(Cl)c(S(=O)(=O)N2CCCC2)c1,9.3%,-28.9%,3.4%,-26.5%,i,?
Cc1ccc(CNC(=O)C2CC(c3cccc([N+](=O)[O-])c3)=NO2)o1 (configuration not stated),-8.3%,-2.9%,58.9%,?,i,?
Cc1ccccc1-c1cncnc1NCCN1CCOCC1,·,·,·,2.91µM*,·,3.26µM*
COc1ccccc1NC(=O)NCCN1CCCCC1,3.3%,5.8%,·,-1.0%,i,6.4%
CCN(C(=O)c1cc2c(s1)-c1ccccc1OC2)c1cc(Cl)ccc1OC,-19.5%,8.91µM*,-20.1%,20.6µM*,i,10.3µM*
CCCCNC(=O)C1(C)CCC(=O)N1CCCn1ccnc1 (configuration not stated),-2.0%,-19.1%,12.7%,4.7%,i,10.0%
O=c1c(-c2cc(F)cc(F)c2)nc2cnc(N3CCOCC3)nc2n1CCc1ccccc1,·,·,·,-0.5%,·,15.6%
CCS(=O)(=O)c1ccc(OC)c(C(=O)OC)c1,·,·,11.7%,·,i,·
COC(=O)C1=C(Nc2ccc(C)cc2)C=C(C)C(C(=O)OC)C1c1cccc(OC)c1 (configuration not stated),-0.2%,2.1%,-16.8%,?,?,?
N#Cc1ccc2[nH]cc(C3c4cc(F)ccc4C=C(c4ccsc4)N3c3ccc(C#CCCO)cc3)c2c1 (configuration not stated),·,·,-34.1%,?,?,18.4µM*
Cc1cc(C)nc(NN=CC2=C(N3CCOCC3)/C(=C/c3ccc(Cl)cc3)CC2)n1,-4.4%,-9.0%,-11.1%,11.6µM*,i,8.2µM*
Cc1ccc(C)n1-c1nnc(N2CCCC(C(=O)NCc3ccc(Cl)cc3)C2)s1 (configuration not stated),-5.3%,·,·,?,·,9.2µM*
CCOc1cc(N2CCOCC2)c(OCC)cc1NC(=O)CCC1CCCC1,8.2%,-0.2%,4.9%,16.4µM*,i,18.4µM*
CCN1CCN(C2=C(NS(=O)(=O)c3ccc(C)cc3)C(=O)c3ccccc3C2=O)CC1,11.2µM*,12.6µM*,?,11.6µM*,?,20.6µM*
CCOC(=O)CC(=O)CSCC(=O)Nc1ccc(C)cc1,-4.0%,25.5%,10.2%,-20.8%,i,?
Oc1ccc(CN2CCCCC2)c2cccnc12,-59.7%,3.16µM*,20µM*,5.17µM*,12.6µM*,5.17µM*
O=[N+]([O-])/C=C\c1ccc(N2CCOCC2)cc1,-64.3%,?,?,14.6µM*,?,16.4µM*
COc1ccc(N2CCN(c3ncnc4sc(C(=O)NCC5CCCO5)c(C)c34)CC2)cc1 (configuration not stated),-15.3%,-3.8%,-11.4%,?,i,23.1µM*
CN(C(=O)CCS(=O)(=O)c1ccc2c(c1)oc(=O)n2C)C1CCCCC1,-0.1%,-0.6%,-4.9%,13.2%,i,-6.9%
Cc1nn(Cc2ccccc2)c2c1C(c1ccc(Cl)cc1)C(C#N)=C(N)O2 (configuration not stated),-10.4%,-13.5%,-8.7%,18.4µM*,i,20.6µM*
COc1ccc(C(C)=O)cc1COC(=O)c1c(C)noc1C,0.6%,10.2%,1.8%,?,i,14.6µM*
COc1ccc(-n2nc3c(c2NC(=O)CCCl)CSC3)cc1,3.6%,0.0%,-11.7%,?,i,18.4µM*
SMILES,HepG2 tox,TGFb inhibitor,ATXN2 expr inh,TDP1 cell CPT,S2 tox,TDP1 cell noCPT
Cc1nn(Cc2ccccc2Cl)c2sc(C(=O)Nc3nccs3)cc12,2.7%,0.3%,3.3%,-19.2%,i,?
Cc1sc2nc(COC(=O)c3ccc(Cl)c(N)c3)[nH]c(=O)c2c1C,4.7%,-11.9%,6.7%,16.4µM*,i,7.31µM*
Cn1c2ccccc2c2nnc(SCC(=O)NCc3ccoc3)nc21,-4.4%,1.7%,7.6%,4.3%,i,-23.3%
O=C(Nc1nnc(C2=COCCO2)o1)c1ccc(F)cc1,-13.4%,15.5%,-15.1%,?,i,?
Cn1cnc(S(=O)(=O)N2CCCCC2c2cc(C(=O)Nc3ccc(F)c(Cl)c3)no2)c1 (configuration not stated),-9.5%,-13.7%,19.6%,?,i,?
Cc1ccc(S(=O)(=O)N2CCN(c3nc(-c4cccs4)nc4ccccc34)CC2)cc1,2.6%,3.5%,5.4%,?,i,11.2µM*
COCCNC(=O)c1c(N)n(-c2ccccc2)c2nc3ccccc3nc12,-2.5%,-8.2%,-22.0%,-28.6%,·,-24.6%
CCN(CC)CCNC(=O)C1(c2ccccc2)CCCCC1,8.5%,5.6%,-16.4%,5.1%,i,-1.6%
Cc1nc2sccn2c(=O)c1CCN1CCC(=C(c2ccccc2)c2ccc(F)cc2)CC1,·,·,·,13.3µM*,·,11.9µM*
O=C(COc1ccccc1Cl)Nc1ccc(S(=O)(=O)N2CCOCC2)cc1,-22.8%,26.5%,-2.4%,-2.5%,i,?
CC(=O)Nc1nonc1NC(C)=O,4.6%,-2.5%,9.6%,2.3%,i,-11.4%
COC(=O)c1nn(-c2ccc(OC)cc2)c(=O)c2c(N)sc(C)c12,-0.6%,12.1%,7.3%,23.1µM*,i,16.4µM*
CC(C)(C)c1ccc2c(c1)OC(C(=O)N/N=C\c1ccncc1)CO2 (configuration not stated),20µM*,-12.1%,-19.4%,?,·,?
COc1cccc(N(C(=O)Cc2cccs2)C(C(=O)NC2CCCC2)c2ccncc2)c1 (configuration not stated),-8.6%,5.2%,15.9%,-29.7%,?,-16.4%
O=C(O)c1ccc(NC(C(=O)c2ccccc2)c2ccccc2)cc1 (configuration not stated),-22.4%,6.9%,11.3%,-2.5%,i,-8.9%

# Source: PubChem BioAssay
